Records with an inconclusive call do not appear. Entries that show only a call come without a potency. Calls of active or inactive are those of the source. Calls come from the whole dose curve; as a rule, active = well fitted inhibition curve with a large enough effect; inconclusive = small, poorly fitted or top-dose-only effect; inactive = no such curve, though single readings can be large or run the other way.
These molecules were tested against Rap guanine nucleotide exchange factor 3 (Homo sapiens) (UniProt O95398) (assay: Counterscreen qHTS for antagonist of cAMP-regulated guanine nucleotide exchange factor 3 (EPAC1) (AID 1645888;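 note: fluorescence loss as bound BODIPY-GDP is released from Rap1B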)). Settings: Rap1B-BODIPY-GDP nucleotide exchange, fluorescence; series mostly up to 154 µM.
Outline: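 Rap1B-BODIPY-GDP 250 nM + GDP 50 uM; cpds 7-pt, final 9.74 nM–152 uM (activator mode) or from 7.32 nM upwards (inhibitor mode); RT; FI 480/540 nm at 5 and 30 min, then ± cAMP, reread.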

Sequence of Rap guanine nucleotide exchange factor 3 (Homo sapiens) (O95398 whole entry, looked up): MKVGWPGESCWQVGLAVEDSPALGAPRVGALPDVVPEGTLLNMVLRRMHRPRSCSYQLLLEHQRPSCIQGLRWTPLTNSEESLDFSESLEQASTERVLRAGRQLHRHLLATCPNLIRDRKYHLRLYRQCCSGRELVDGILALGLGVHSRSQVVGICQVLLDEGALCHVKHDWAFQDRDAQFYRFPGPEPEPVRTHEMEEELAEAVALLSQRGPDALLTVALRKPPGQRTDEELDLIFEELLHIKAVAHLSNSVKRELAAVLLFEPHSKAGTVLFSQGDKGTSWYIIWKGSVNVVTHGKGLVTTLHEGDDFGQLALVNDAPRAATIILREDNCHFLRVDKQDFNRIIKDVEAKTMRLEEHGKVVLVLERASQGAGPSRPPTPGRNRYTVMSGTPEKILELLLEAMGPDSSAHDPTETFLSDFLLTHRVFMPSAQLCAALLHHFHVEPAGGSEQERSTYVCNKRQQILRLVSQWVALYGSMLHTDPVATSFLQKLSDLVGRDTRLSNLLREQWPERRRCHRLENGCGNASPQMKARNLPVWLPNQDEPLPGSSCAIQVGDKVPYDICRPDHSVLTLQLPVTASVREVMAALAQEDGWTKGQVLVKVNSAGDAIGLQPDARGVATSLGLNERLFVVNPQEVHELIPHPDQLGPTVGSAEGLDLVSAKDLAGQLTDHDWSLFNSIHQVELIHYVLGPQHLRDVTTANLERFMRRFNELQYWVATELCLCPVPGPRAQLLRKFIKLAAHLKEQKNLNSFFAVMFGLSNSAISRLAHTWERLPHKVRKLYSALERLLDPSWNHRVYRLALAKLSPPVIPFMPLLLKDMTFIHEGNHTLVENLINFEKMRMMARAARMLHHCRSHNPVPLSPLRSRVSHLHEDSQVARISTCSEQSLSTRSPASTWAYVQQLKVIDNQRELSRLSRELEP

Row | SMILES | activity change, negative = inhibition | Potency
1 | COc1cc(C2CC(=O)Oc3cc(C)c(Br)c(C)c32)cc(OC)c1OC (stereo not drawn) | -6.95% [at 30.8 µM] (inactive) | –
2 | O=C(NCCc1ccccc1)c1ccc(Cn2c(SCc3cccc(F)c3)nc3cccnc32)cc1 | – | inactive
3 | Nc1ccccc1C(=O)NNc1c2ccccc2nc2ccccc12 | – | inactive
4 | O=C1CS(=O)(=O)N(Cc2cccc(F)c2)c2ccc(Br)cc21 | – | inactive
5 | O=C1C=C(NS(=O)(=O)c2ccccc2)C(=O)c2ccccc21 | – | inactive
6 | O=C(CSc1ccc(-c2ccco2)nn1)c1cccc([N+](=O)[O-])c1 | – | inactive
7 | O=C(NNC(=O)c1ccccc1F)c1cccc(-n2cccc2)c1 | – | inactive
8 | CC(C)(C)NC(=O)COC(=O)c1c2c(nc3ccccc13)CCC2 | -10.2% [at 30.8 µM] (inactive) | –
9 | COc1ccc2oc(=O)c(-c3nnc(NCc4ccco4)s3)cc2c1 | 15.5% [at 30.8 µM] (inactive) | –
10 | COC(=O)C1(C)CC1(c1ccccc1)c1ccccc1 (stereo not drawn) | 1.55% [at 30.8 µM] (inactive) | –
11 | O=C(COc1ccccc1-c1ccccc1)NCc1ccco1 | – | inactive
12 | c1cc(-c2cc3nc(NC4CCCCC4)ccn3n2)ccc1OCCN1CCOCC1 | – | inactive
13 | CCc1ccc2occ(CC(=O)Nc3ccc(C)c(C)c3)c2c1 | – | inactive
14 | O=C(/C=C/c1ccco1)Nc1cccc2cccnc12 | 21.3% [at 30.8 µM] (inactive) | –
15 | O=C(O)c1ccc(N2C(=O)CC(SC(=NCc3ccc4c(c3)OCO4)Nc3ccc(F)cc3)C2=O)cc1 (stereo not drawn) | – | inactive
16 | NC(=O)[C@H]1CC2(CC(c3cccc(NC(=O)[C@H]4CCC(=O)N4)c3)=NO2)CN1C(=O)c1ccccc1 (stereo partly drawn) | – | inactive
17 | Cn1c(=O)c(C(=O)NNC(=O)c2ccccc2Br)c(O)c2ccccc21 | -5.21% [at 30.8 µM] (inactive) | –

Row | SMILES | activity change, negative = inhibition | Potency
18 | O=c1c2ccccc2nc(N/N=C/c2c(O)ccc3ccccc23)n1O | – | inactive
19 | CCCC1=C(C(=O)OCC)C(c2ccco2)C(C#N)=C(N)O1 (stereo not drawn) | -11% [at 30.8 µM] (inactive) | –
20 | O=C(N/N=C/c1ccc(Sc2ccccn2)o1)c1cc2ccccc2cc1O | – | inactive
21 | CC(C)(C)Cc1c(-c2ccccc2)nc2ccc(Cl)cn12 | -2.23% [at 30.8 µM] (inactive) | –
22 | O=C(NCc1ccccc1)C(c1ccccc1)n1c(=O)c(-c2ccco2)nc2ccccc21 (stereo not drawn) | 5.07% [at 30.8 µM] (inactive) | –
23 | CCN=C1S/C(=C\c2ccc(-c3cccc(C(=O)O)c3)o2)C(=O)N1CC | – | inactive
24 | O=C(/C=C/c1ccc(-c2ccccc2[N+](=O)[O-])o1)c1ccco1 | 9.73% [at 30.8 µM] (inactive) | –
25 | CCOc1ccc(S(=O)(=O)Nc2ccc(F)cc2)c(C)c1C | – | inactive
26 | O=C(CN1C(=O)/C(=C2/SC(=S)N(CCS(=O)(=O)O)C2=O)c2ccccc21)Nc1cccc(C(F)(F)F)c1 | -24.5% [at 30.8 µM] (inactive) | –
27 | COc1ccc(CC(=O)NCc2ccc3c(c2)CCN3C(=O)c2ccc(Cl)cc2)cc1OC | – | inactive
28 | CN(C)S(=O)(=O)c1cccc(COC(=O)Cc2c(F)cccc2Cl)c1 | – | inactive
29 | Cc1cccc(NC(=O)CN2C(=O)S/C(=C\c3cccn3-c3cccc(C(=O)O)c3)C2=O)c1 | – | inactive
30 | Cc1ccc(C(C)C)c(OCC(=O)NCC2(N3CCOCC3)CCCCC2)c1 | – | inactive
31 | Cc1cccc(Nc2nnc(-c3ccc(N4CCOCC4)c([N+](=O)[O-])c3)c3ccccc23)c1 | – | inactive
32 | CN(c1ccccc1)c1ccc(/C=C(/CCC(=O)O)c2nc3ccccc3s2)cc1[N+](=O)[O-] | – | inactive
33 | COc1ccc(OC)c(-n2c(SC)nnc2-c2c[nH]c3ccccc23)c1 | – | inactive
